High-throughput results as filed in PubChem BioAssay.
TMEM16A inh = inhibitors of mouse TMEM16A calcium-activated chloride channel | AID 588511 | 310,000 tested, 1.2% active | HEK293 TMEM16A/YFP iodide influx fluorescence, ionomycin | normalized B-score (activity score, 25-100; higher = stronger inhibition) at 10 µM | Q8BHY3;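 active = ratio plate-corrected score three or more library SD toward inhibition, starting fluorescence score within five deviations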;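 note: score derived from kinetic fluorescence span divided by baseline fluorescence per well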
Target sequence (Q8BHY3 whole entry, looked up): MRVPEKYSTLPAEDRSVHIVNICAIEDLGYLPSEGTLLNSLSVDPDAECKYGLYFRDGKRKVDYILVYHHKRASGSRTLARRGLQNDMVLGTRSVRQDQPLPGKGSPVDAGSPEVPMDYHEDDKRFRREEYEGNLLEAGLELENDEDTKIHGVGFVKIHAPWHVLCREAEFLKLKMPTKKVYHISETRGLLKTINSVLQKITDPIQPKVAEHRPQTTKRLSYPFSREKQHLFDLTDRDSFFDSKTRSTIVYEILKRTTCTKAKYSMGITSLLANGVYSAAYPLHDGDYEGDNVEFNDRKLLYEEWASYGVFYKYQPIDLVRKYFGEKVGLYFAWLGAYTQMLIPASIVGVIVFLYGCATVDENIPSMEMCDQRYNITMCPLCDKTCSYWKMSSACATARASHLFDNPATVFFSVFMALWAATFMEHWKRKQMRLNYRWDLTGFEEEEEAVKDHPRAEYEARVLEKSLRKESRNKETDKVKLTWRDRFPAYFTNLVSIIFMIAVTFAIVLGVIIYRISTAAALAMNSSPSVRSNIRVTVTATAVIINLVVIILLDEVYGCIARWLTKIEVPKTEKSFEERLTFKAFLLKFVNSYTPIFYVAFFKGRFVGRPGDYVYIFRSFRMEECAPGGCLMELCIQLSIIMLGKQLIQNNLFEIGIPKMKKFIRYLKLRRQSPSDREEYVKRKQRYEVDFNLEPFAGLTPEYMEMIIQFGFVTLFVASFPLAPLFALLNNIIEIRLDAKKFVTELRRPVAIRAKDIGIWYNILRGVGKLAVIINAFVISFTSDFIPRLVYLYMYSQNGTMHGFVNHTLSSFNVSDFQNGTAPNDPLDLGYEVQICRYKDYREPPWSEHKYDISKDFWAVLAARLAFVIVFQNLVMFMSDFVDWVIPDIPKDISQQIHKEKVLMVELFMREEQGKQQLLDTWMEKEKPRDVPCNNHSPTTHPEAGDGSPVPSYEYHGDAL
TMEM16A act = activators or potentiators of mouse TMEM16A chloride channel; 340,000 tested, 0.3% active; B-score at 10 µM; AID 623877; HEK293 TMEM16A/YFP-H148Q/I152L, iodide quench fluorescence; active compounds read low;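 active = fluorescence-ratio B-score plate-corrected deviation score at least 3 library SD below zero, with starting fluorescence score within 5 deviations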;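 note: channel opened by trigger with iodide after compound preincubation; score built on the fluorescence ratio of max minus min over baseline; more negative score means more quench and so TMEM16A activation or potentiation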
Jurkat NFkB inh = inhibitors of the PMA/ionomycin-induced NF-kB reporter in Jurkat cells. 330,000 tested, 0.53% active. PMA/ionomycin-induced NF-kB luciferase reporter, luminescence. inhibition, % at 4 µM; in the data active = inhibition above about 50%
aSyn 5UTR inh = MLPCN primary screen, SNCA 5' untranslated region | 300,000 tested, 0.82% active | inhibition, % (tested at 7.5 µM) | alpha-synuclein 5'UTR reporter, inhibitor activity; in the data active = inhibition above about 60%;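 note: H4 neuroglioblastoma cells stably carrying SNCA 5'UTR luciferase fusion; 0% = DMSO wells and 100% = positive control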
KLF5 inhibitor = kruppel-like factor 5 inhibition; DLD-1 KLF5 promoter-luciferase reporter, luminescence; inhibition, % at 5 µM; 290,000 tested, 0.23% active;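 active = inhibition above a per-plate limit of that plate's mean compound inhibition plus 3 SD, cut at about 60% in these data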;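 note: 0% = DMSO wells and 100% = LY294002 at 200 µM; higher means less KLF5 promoter-driven luciferase light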
697 NFkB inh = lowers PMA/ionomycin-induced NF-kB signal in 697 B cells. 697 B-cell NF-kB luciferase reporter, 16 h. inhibition, % at 4 µM. 330,000 tested, 0.33% active; in the data active = inhibition above about 35%
Jurkat NFkB conf = inhibitors of the PMA/ionomycin-induced NF-kB reporter in Jurkat cells, retest; inhibition, % at 4 µM; Jurkat NF-kB luciferase, 16 h; shares compounds with Jurkat NFkB inh; 2,700 tested, 27% active;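 active = inhibition reaching about 45% at 4 µM in either replicate, limit read from the data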;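 note: plate controls were PMA/ionomycin stimulated DMSO wells for no effect and unstimulated DMSO wells for full effect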
An asterisk follows results filed as active; i = inactive; x = no result shown. A selection: hits, their analogues and other compounds. The true share with any hit is near 2.5%.

SMILES	TMEM16A inh	TMEM16A act	Jurkat NFkB inh	aSyn 5UTR inh	KLF5 inhibitor	697 NFkB inh	Jurkat NFkB conf
CCNC(=O)c1sc(=S)n(CC)c1N	i	i	-6.2	5.7	-7.8	24.0	x
COc1ccccc1NC(=O)c1ccc(-c2ccc(Br)cc2)o1	i	i	56.9*	-20.0	17.9	-44.5	9.9
COc1cccc(NC(=O)c2cc3ccccc3o/c2=N\O)c1	i	i	-159.1	-39.5	-12.8	-129.0	-129.6
COc1ccc(-c2coc3cc4oc(=O)cc(-c5ccccc5)c4cc23)cc1F	i	i	66.7*	112.9*	-10.4	-9.6	29.1
CN(C)CCCNC(=O)C(=O)Nc1ccc2c(c1)N(S(=O)(=O)c1cccs1)CCC2	i	i	-15.2	12.2	x	9.0	x
O=C(COC(=O)c1ccccc1)Nc1ncc([N+](=O)[O-])s1	x	i	-6.2	x	x	-26.5	x
CCOC(=O)Nc1nc2ccc(Cn3cccc3)cc2[nH]1	x	i	x	x	x	x	x
Cc1cc(C)cc(C(=O)Nc2ccc(N3CCCC3)cc2)c1	i	i	-160.0	-120.5	-101.4	-127.6	0.7
CN(Cc1ccccc1)S(=O)(=O)c1ccc(NC(=S)NC(=O)C2CCCC2)cc1	i	i	62.5*	-58.2	19.7	-47.7	15.7
CCOC(=O)c1[nH]c(C)c(/C(O)=C2\C(=O)C(=O)N(CCCN3CCOCC3)C2c2cccs2)c1C (configuration not stated)	i	i	54.8*	-34.3	32.9	-25.1	11.9
CCOC(=O)c1sc2nc(-c3cccnc3)ccc2c1N	i	i	-182.4	-149.9	-210.6	-147.4	-69.1
COc1cc(N/N=C/c2ccc(N(C)C)cc2)ncn1	i	i	-155.2	24.0	-183.2	-233.7	-92.9
COc1ccc(-c2csc(-c3cccs3)n2)c(OC)c1	i	i	-186.2	-125.9	-134.2	-119.2	-130.6
Cc1ccc(S(=O)(=O)N2CCOCC2)cc1C(=O)NC(C)CCc1ccccc1 (configuration not stated)	x	i	5.5	x	x	-3.9	x
COc1ccccc1/C=C/CN1CCC(Oc2cc(C(=O)NC3CC3)ccc2OC)CC1	i	i	9.8	15.7	-19.6	6.1	x
CCCOc1ccc(NC(=O)c2c(-c3ccccc3)noc2C)cc1	i	i	-3.4	16.2	-20.3	8.3	x
COc1ccccc1C(=O)Nc1ccc(S(=O)(=O)N2CCCCC2)cc1	i	i	10.1	-12.2	0.0	2.2	x
Cn1nnc(-c2ccc(OCc3ccccc3F)cc2)n1	i	i	-169.4	-54.1	-156.1	-173.9	-88.5
O=C(CN1CCCCC1)Nc1nc(-c2ccc(Cl)cc2)cs1	i	i	x	-74.5	-57.0	x	x
CCOC(=O)c1c(NC(=O)CSc2c[nH]c3ccccc23)sc2c1CCC2	i	i	54.7*	28.4	-9.4	-19.1	9.8
O=C(N/N=C/c1ccccn1)c1cc(-c2ccc(Br)cc2)nc2ccccc12	i	i	54.3*	20.0	-2.5	-62.6	18.6
CC1CCCC(C)N1C(=O)COC(=O)c1cc(F)c(F)cc1Cl (configuration not stated)	x	i	11.0	x	x	3.4	x
Cc1cc(C(=O)CN2C(=O)C3CC=CCC3C2=O)c(C)n1-c1ccccc1 (configuration not stated)	i	i	-173.7	16.9	-145.8	-199.4	-60.6
O=C(CSCc1ccccc1Cl)Nc1ccc2c(c1)OCCO2	i	i	-161.7	-151.7	-104.6	-31.9	-89.4
COc1ccc(-c2c(C#N)c(N)nc3c2CCc2ccccc2-3)cc1OC	i	x	66.5*	-40.3	22.4	23.5	44.1
SMILES	TMEM16A inh	TMEM16A act	Jurkat NFkB inh	aSyn 5UTR inh	KLF5 inhibitor	697 NFkB inh	Jurkat NFkB conf
CCOC(=O)C1=CN(Cc2ccco2)S(=O)(=O)N(C)C1c1ccc(F)c(Cl)c1 (configuration not stated)	x	x	x	x	x	3.1	x
Cc1cccc(Nc2nc(N)nc(CCl)n2)c1C	i	i	87.6*	3.2	-22.2	33.8	23.8
O=c1c2c3c(sc2n2cnnc2n1CCc1ccccc1)CCCC3	i	i	11.2	-56.6	-32.3	6.6	x
Cc1ccc(C(=O)NCC(=O)OCC(=O)Nc2cc(S(=O)(=O)N3CCOCC3)ccc2Cl)s1	x	i	1.1	x	x	1.9	x
CC1Cc2ccccc2N1C(=O)CSc1nnc2n1C(C)(C)Cc1ccccc1-2 (configuration not stated)	i	i	9.8	42.4	-31.1	-14.2	x
c1ccc(Nc2nc(-c3ccccc3)ns2)cc1	i	-8.95*	-189.7	-144.2	-154.2	-228.4	-153.6
Cc1ccc2nc(SCC(=O)c3ccccc3)nc(=O)n2c1	i	i	-224.6	-111.8	x	-97.3	-75.0
CC(C)(C)c1ccc(-c2nc3cc(N)ccc3o2)cc1	i	i	-190.4	14.9	-22.9	-237.1	12.0
COc1ccc(Cn2c(SCc3ccc(C)cc3)nc3cc(OC)c(OC)cc3c2=N)cc1Cl	i	i	64.1*	118.6*	-21.3	14.7	62.6*
COc1ccc2cc(C(=O)C3CCCN(C(=O)c4cnn(C(C)C)c4)C3)ccc2c1 (configuration not stated)	i	i	-1.4	-5.0	-17.0	0.3	x
COc1cccc(-c2cc(C(=O)Nc3cccc(O)c3)no2)c1	i	i	-162.1	13.6	-127.9	1.5	-132.8
CC1=CC2(C)C(C3C(C)=CC2(C)C(=O)C3(C)O)C(C)(O)C1=O (configuration not stated)	x	i	x	x	x	x	x
CN(C)CCNC(=O)C(=O)Nc1ccc2c(c1)N(S(=O)(=O)c1cccs1)CCC2	i	i	64.7*	-63.2	x	9.5	14.2
CCN(CC(=O)NCc1cccs1)C(=O)Cc1ccc(C)c(C)c1	x	i	-1.5	x	x	17.2	x
CCOc1ccccc1C1CC(=O)Nc2cc(C)c(C)cc21 (configuration not stated)	i	i	52.1*	33.7	10.9	-53.1	38.5
Cc1ccc2nc(SCC(=O)Nc3cc(C(F)(F)F)ccc3N3CCOCC3)[nH]c2c1	i	i	52.0*	95.8*	54.8	-46.7	56.1*
CCOC(=O)C1=CNS(=O)(=O)NC1c1ccc(Br)cc1F (configuration not stated)	x	x	x	x	x	18.2	x
C=CCNc1ncnc2c1cnn2-c1ccc(OC)cc1	i	i	-153.9	-20.1	-117.0	-129.9	-80.0
Cn1c(=O)c2c(ncn2CC(=O)OCCCC(=O)c2ccc(Br)cc2)n(C)c1=O	x	i	10.8	x	x	19.8	x
CCCn1c(C(=O)OC)cc2c1ccn2-c1ccc(F)cc1	i	i	-0.8	13.8	2.9	-12.0	x
COc1ccc(S(=O)(=O)N2CCOCC2)cc1NC(=O)CCNC(=O)c1ccc([N+](=O)[O-])cc1	x	i	4.0	x	x	28.2	x
Fc1ccc(Cn2cnc3ccccc32)cc1	i	i	10.1	10.3	-12.4	4.1	x
